Kir21 block – inhibitors of mouse Kir2.1 inward-rectifier potassium channel | actives 0.85% (n = 310,000) | HEK293-Kir2.1, FluxOR thallium flux fluorescence; hits give low values | Inward rectifier potassium channel 2 (Mus musculus), P35561 | AID 1672, 2009 | B-score at 10 µM;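 active = fluorescence ratio B-score at or below minus 3 SD of library scores, with starting-brightness B-score within 2 SD, cut at about -4.2 in these data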;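 note: channel flux triggered by added potassium and thallium sulfate stimulus; B-score of peak minus minimum fluorescence over baseline after thallium stimulus; more negative B-score means stronger Kir2.1 block with less thallium influx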
GPR7 antag – GPR7 receptor antagonists, primary screen, cell-based, fluorescence, single concentration; inhibition, % at 4.4 µM; GPR7-expressing cells, fluorescence antagonist assay; AID 1861, 2009; Neuropeptides B/W receptor type 1 (Homo sapiens), P48145; actives 1.1% (n = 290,000); in the data active = inhibition above about 16%, passing the limit was not always enough;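 note: cells stimulated with the agonist NPW; 0% = agonist with vehicle and 100% = vehicle without agonist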
ANO1 block – TMEM16A chloride channel inhibitors, primary screen, cell-based, HTS | actives 1.2% (n = 310,000) | HEK293 TMEM16A/YFP iodide influx fluorescence, ionomycin | normalized B-score (activity score, 25-100; higher = stronger inhibition) at 10 µM | Anoctamin-1 (Mus musculus), Q8BHY3;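 active = ratio plate-corrected score three or more library SD toward inhibition, starting fluorescence score within five deviations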;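 note: score derived from kinetic fluorescence span divided by baseline fluorescence per well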
CHT PAM – CHT positive allosteric modulators, primary screen, cell-based, membrane potential dye, choline EC20; CHT-expressing cells; hits give high values; LV-AA mutant CHT in HEK293 cells; actives 0.49% (n = 310,000); B-score at 10 µM; High affinity choline transporter 1 (Homo sapiens), Q9GZV3;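 active = initial fluorescence not abnormally high and integrated response B-score, plate-corrected, over 3 SD above library mean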
Target sequence (Q9GZV3 whole entry, looked up): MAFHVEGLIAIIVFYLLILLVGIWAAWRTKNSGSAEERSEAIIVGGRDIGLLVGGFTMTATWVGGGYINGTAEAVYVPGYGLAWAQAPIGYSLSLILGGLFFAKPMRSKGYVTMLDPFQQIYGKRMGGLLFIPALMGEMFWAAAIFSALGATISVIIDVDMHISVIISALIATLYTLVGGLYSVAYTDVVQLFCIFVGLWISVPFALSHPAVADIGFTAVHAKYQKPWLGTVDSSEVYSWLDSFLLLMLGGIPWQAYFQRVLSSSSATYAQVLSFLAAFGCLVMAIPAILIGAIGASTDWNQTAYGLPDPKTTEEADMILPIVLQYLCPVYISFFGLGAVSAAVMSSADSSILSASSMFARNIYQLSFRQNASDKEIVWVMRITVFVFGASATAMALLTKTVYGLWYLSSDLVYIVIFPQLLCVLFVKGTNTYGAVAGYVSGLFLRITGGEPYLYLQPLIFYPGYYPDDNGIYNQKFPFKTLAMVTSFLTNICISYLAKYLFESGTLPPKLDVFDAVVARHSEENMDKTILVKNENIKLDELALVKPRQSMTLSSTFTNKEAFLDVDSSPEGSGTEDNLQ
TMEM16A act – TMEM16A chloride channel activators or potentiators, primary screen, cell-based, HTS; HEK293 TMEM16A/YFP-H148Q/I152L, iodide quench fluorescence; hits give low values; B-score at 10 µM; actives 0.3% (n = 340,000);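 active = fluorescence-ratio B-score plate-corrected deviation score at least 3 library SD below zero, with starting fluorescence score within 5 deviations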;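 note: channel opened by trigger with iodide after compound preincubation; score built on the fluorescence ratio of max minus min over baseline; more negative score means more quench and so TMEM16A activation or potentiation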
CHT block – inhibitors of human choline transporter CHT | High affinity choline transporter 1 (Homo sapiens), Q9GZV3 | CHT-expressing cells, membrane potential dye, choline response; hits give low values | B-score at 10 µM | actives 0.86% (n = 310,000) | AID 488975, 2010;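 active = B-score over 3 SD under the library average, and starting fluorescence ratio not unusually high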;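 note: choline stimulus applied at its EC90 after an EC20 pre-addition; B-score computed on integrated fluorescence ratio after choline addition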
CHT act confirm – CHT activators, confirmation, cell-based, membrane potential dye, duplicate; activation, % at 10 µM; CHT-expressing cells, membrane potential dye fluorescence (FDSS); % of choline EC20–EC90 response window; HEK293 expressing CHT LV-AA mutant; choline added at its EC20; actives 91% (n = 2,500); shares compounds with CHT PAM; AID 504833, 2011;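 active = primary screen active, with duplicate mean activation above negative control mean plus 3 SD, cut at about 11% in these data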
HEK293 MP dye – membrane potential response in parental HEK293 cells, counter-screen for CHT activator project, cell-based, membrane potential dye; actives 62% (n = 2,500); AID 623908, 2012; ratio readout change at 10 µM, hits read low; membrane potential dye fluorescence (FDSS); measured after EC20 choline addition; shares compounds with CHT PAM;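 active = duplicate-averaged ratio beyond 3 SD from buffer wells, up or down, though filed actives are nearly all decreases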
* hit, by the source's call; i = inactive; · = no result given. A selection: hits, their analogues and other compounds. The true share with any hit is near 3.7%.

SMILES	Kir21 block	GPR7 antag	ANO1 block	CHT PAM	TMEM16A act	CHT block	CHT act confirm	HEK293 MP dye
Oc1ccc(-c2nc3cnccn3c2Nc2ccc3c(c2)OCCO3)cc1	2.1	0	i	8.3*	i	i	6	i
O=C(CN1CCC(C(O)(c2ccccc2)c2ccccc2)CC1)Nc1cc(Cl)ccc1Cl	0	6	i	i	i	i	·	·
COc1c(Cl)cc(Cl)cc1CNCc1ccccc1	-0.32	-2	i	i	i	i	·	·
COc1ccc(N(CC(=O)O)S(=O)(=O)c2ccc(C)cc2)cc1Cl	0.78	-9	i	i	i	i	·	·
CN(C(=O)COC(=O)c1cc(S(=O)(=O)N2CCCCC2)ccc1Cl)c1ccccc1	·	·	·	·	i	·	·	·
CCC(N=c1cc(-c2ccc(OC)cc2)oc2ccc(C)cc12)C(=O)O (stereo unspecified)	-0.41	10	i	i	i	i	32*	-27*
Cc1c(CCOC(=O)CC23CC4CC(CC(C4)C2)C3)sc[n+]1CC(=O)c1ccccc1	-2.6	-3	i	i	i	i	45*	i
COc1ccc(C)cc1Nc1n[n+](C)c(-c2ccc(O)cc2O)s1	0.5	3	i	i	i	i	·	·
CCOc1cccc2sc(N(CCN(C)C)C(=O)c3ccc4ccccc4c3)nc12	-1.4	-2	i	9.5*	i	i	25*	-78*
COC(=O)CSc1cc(C)nc2ccc(OC)cc12	1.6	14	i	i	i	i	44*	-50*
Cc1ccc(NS(=O)(=O)c2cc(Br)cnc2N)c(Cl)c1	-2.1	-2	i	i	i	i	·	·
Cc1ccc(NC(=O)COC(=O)c2ccc(-n3cccn3)cc2)cc1C	·	·	·	·	i	·	·	·
c1cn(-c2ccc(-c3ccnc4ncnn34)cc2)cn1	-0.23	-25	i	8.5*	i	i	41*	-40*
CCn1c(SCCN2CCOCC2)nc2c1c(=O)n(C)c(=O)n2C	0.44	-21	i	i	i	i	49*	-38*
Cc1ccc(O)c(C(=O)c2cnn(C(=O)Cc3csc(C)n3)c2)c1	·	-2	i	i	i	i	37*	-43*
c1ccc(Cc2nnc3sc(-c4cccs4)nn23)cc1	0.14	-7	i	i	i	i	·	·
CCC[n+]1c2ccccc2cc2ccccc21	-2.3	19	i	i	i	i	76*	-71*
COc1ccc(Oc2nc(SC)nc3ccsc23)cc1	0.59	-21	i	i	i	i	·	·
CC(C)Cc1nnc(NC(=O)CCC(=O)NCCc2ccc(Cl)cc2)s1	1.5	-4	i	i	i	i	·	·
CCCn1c(SCC(=O)N(C)CC(=O)Nc2ccc(Cl)cc2)n[nH]c1=O	·	·	·	·	i	·	·	·
CS(=O)(=O)Nc1ccc(-c2cc(/C=C3\SC(N)=NC3=O)c[nH]c2=O)cc1	0.41	1	i	i	i	i	·	·

Source: PubChem BioAssay (several laboratories)
